# VP16 counter: counter-screen for ROR gamma inhibitors: Gal4-VP16 reporter | Drosophila S2 Gal4-VP16 UAS-luciferase, luminescence, 20 h | Potency, µM (top dose mostly 53.6 µM), for the others: top-dose activity, negative = inhibition, most hits filed as inhibitors | actives 3.5% (n = 310,000);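 further: Gal4-VP16 expression switched on by copper sulfate through the metallothionein promoter; nearly all actives have a fitted effect of over 50% in size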
# 12-LOX inh: ALOX12 (human) lipoxygenase inhibition | P18054 | Potency, µM (titrated, usually from 108 µM), for inactives: top-dose activity change, negative = inhibition, most hits filed as inhibitors | purified 12hLO, xylenol orange hydroperoxide absorbance | actives 1.1% (n = 580,000)
#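 Purified human 12hLO (150 nM final) in 25 mM Hepes, 0.01% Triton X-100, pH 7.0 was preincubated 15 min at room temperature with compound. Then 40 uM arachidonic acid was added, 30 min. Hydroperoxide was read by Fe-XO absorbance ratio 573/405 nm.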
# TDP1 cell noCPT: qHTS for Inhibitors of human tyrosyl-DNA phosphodiesterase 1 (TDP1): qHTS in cells in absence of CPT. DT40 Tdp1-/- hTDP1 cells, no CPT, ATP luminescence, 48 h. Potency, µM (titrated, usually from 46.2 µM), inactives show at the top dose activity change, negative = growth inhibition, hits mostly inhibitors. actives 15% (n = 420,000); further: nearly all actives have a fitted effect of over 55% in size
#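 Growth kinetics read by CellTiter-Glo luminescence after ≥48 hr at 37 °C. Cells: DT40 Tdp1-/- stably carrying human TDP1, 400 per well, compound exposure in the absence of CPT (DMSO vehicle).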
# RORgamma inh: ROR gamma (mouse) transcription inhibition | AID 2551 | Potency, µM (series often up to 53.6 µM), without a hit: at the highest dose activity change, negative = inhibition, most hits filed as inhibitors | P51450 | actives 5.4% (n = 310,000) | Drosophila S2 Gal4-RORgamma UAS-luciferase reporter, 20 h; further: nearly all actives have a fitted effect of over 60% in size
# Target sequence (P51450 whole entry, looked up, the tested form may be a part): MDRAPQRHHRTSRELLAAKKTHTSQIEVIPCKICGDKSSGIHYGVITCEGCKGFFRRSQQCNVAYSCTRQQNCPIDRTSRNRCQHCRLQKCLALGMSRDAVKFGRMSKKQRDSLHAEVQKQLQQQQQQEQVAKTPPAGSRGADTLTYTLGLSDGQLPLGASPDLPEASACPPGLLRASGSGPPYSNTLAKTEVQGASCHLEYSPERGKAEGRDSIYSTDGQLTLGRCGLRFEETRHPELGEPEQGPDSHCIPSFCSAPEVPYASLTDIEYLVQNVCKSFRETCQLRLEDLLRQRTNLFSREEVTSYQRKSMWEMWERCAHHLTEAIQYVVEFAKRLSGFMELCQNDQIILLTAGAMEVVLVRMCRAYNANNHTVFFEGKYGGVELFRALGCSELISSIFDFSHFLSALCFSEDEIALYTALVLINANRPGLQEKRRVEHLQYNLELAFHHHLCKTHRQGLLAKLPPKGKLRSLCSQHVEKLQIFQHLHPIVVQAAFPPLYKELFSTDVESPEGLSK
#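 ROR gamma transcriptional activity was tracked as Gal4-UAS luciferase output in stably transfected Drosophila Schneider cells, with compound added 1 hr before 700 uM copper sulfate induction and a 20 hr ambient-temperature incubation.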
# DT40 TDP1 CPT: growth inhibition of DT40 Tdp1-/-;hTDP1 cells with camptothecin (screen for TDP1 inhibitors) | chicken DT40 Tdp1-/-;hTDP1 cells + 20 nM CPT, ATP luminescence, 48 h | Potency, µM (highest dose often 46.2 µM), for the others: at the highest dose activity change, negative = growth inhibition, usual class: inhibitors | actives 12% (n = 420,000); further: nearly all actives have a fitted effect of over 55% in size
#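 Chicken DT40 Tdp1-/- cells stably complemented with human TDP1 were seeded at 400 cells/well in medium containing 20 nM camptothecin, exposed to pin-transferred compounds, and grown at 37 °C for at least 48 hr. Viability was read as ATP luminescence.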
# ELG1 repair inh: blocks ELG1-dependent DNA repair in HEK293T cells; HEK293T ELG1-luciferase reporter, luminescence, 16 h; DNA damage induced by 5-fluorouridine; Potency, µM (series often up to 46.1 µM), for the others: at the top dose activity change, negative = inhibition, hits mostly inhibitors; actives 2.3% (n = 330,000); AID 504467; further: nearly all actives have a fitted effect of over 55% in size
#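 Luminescence from the luciferase reporter, measured 30 min after ONE-Glo reagent at room temperature, was the read-out. Beforehand, 2,000 cells per well were exposed for 16 hr at 37 °C to 5-fluorouridine together with compound or vehicle.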
# Starred values were filed as active, the others as inactive; ? = inconclusive; nt = no result given; [ ] = another dose, or the depositor's remark. In the library only some 15% were active in any assay of this set; here they are far more common. The call rests on the fitted dose curve; in most records, active means well fitted curve in the direction sought with a large enough effect; inconclusive means small, poorly fitted or top-dose-only effect, or another doubt; inactive means no such curve, though single readings can be large; an effect the other way counts as inactive or inconclusive. On the % scale 0 is the no-effect control and ±100 the full control effect; potency means the concentration at half of the fitted maximal effect.
SMILES,VP16 counter,12-LOX inh,TDP1 cell noCPT,RORgamma inh,DT40 TDP1 CPT,ELG1 repair inh
CN(C(=O)c1ccccc1C(=O)OCC(=O)NCc1cccs1)C1CCCCC1,-6.8%,-7.4%,-14.8%,9.6%,3.0%,2.1%
CCNC(=S)N/N=C/c1sccc1C,3.16µM*,nt,nt,0.398µM*,nt,11.9%
Nc1ccc(Cn2ccc3c4c(N)nc(N)nc4ccc32)cc1,nt,?,0.13µM*,nt,?,nt
O=C(O)c1cccc2c1CCN2C(=O)c1ccccc1,nt,13.3%,nt,nt,nt,nt
CC(C)C(NC(=O)c1ccc(-c2ccccc2)cc1)C(=O)O (stereo not given),nt,-24.5%,nt,nt,nt,nt
O=C(c1ccco1)N1CC[C@@H]2COCCN(Cc3ccccc3)[C@@H]2C1,nt,63.5%,nt,nt,nt,nt
COc1ccc2[nH]cc(CCNc3nc(-c4ccoc4)nc4ccccc34)c2c1,-7.7%,?,?,-13.9%,?,nt
Cc1csc(CNc2ncnc3ccc(-c4ccoc4)cc23)c1,nt,1.2%,nt,nt,nt,?
Cn1c(-c2cc3c(C(F)(F)F)nn(C)c3s2)n[nH]c1=S,-6.2%,?,-14.0%,?,-6.9%,9.9%
COc1ccc(-c2nc3scc(CCNC(=O)Cc4ccc(F)cc4)n3n2)cc1,nt,3.1%,25.9µM*,nt,?,nt
O=c1oc2ccccc2c(N2CCCC2)c1NS(=O)(=O)c1ccc(F)cc1,nt,-23.5%,nt,nt,nt,nt
O=C(Nc1cccc(-c2nc3ncccc3o2)c1)c1cc2ccccc2o1,-0.9%,-19.1%,23.1µM*,-6.4%,20.6µM*,?
CNc1nc2cc([N+](=O)[O-])c([N+](=O)[O-])cc2nc1NC,-22.5%,-23.5%,3.26µM*,13.3%,2.31µM*,?
COC(=O)c1ccc(NC(=S)NCCc2cccc(C)c2)cc1,1.26µM*,?,?,1.26µM*,?,3.7%
CN(C(=O)COC(=O)c1cccc(S(=O)(=O)N2CCCCCC2)c1)c1ccccc1,nt,13.8%,-29.1%,nt,0.8%,nt
CC(C)N(C(=O)CSc1nc2ccccc2n1Cc1ccccc1F)C(C)C,?,-8.5%,16.4µM*,?,16.4µM*,?
COc1ccc(C(=O)c2nc3c(n2O)CCCC3)cc1OC,9.2%,8.91µM*,11.8%,-17.5%,9.2%,6.8%
CCN(CC)c1ccc(/C=N/NC(=O)C2CC2)cc1,18.5%,?,?,9.0%,?,?
O=C(COc1cc2oc(=O)cc(-c3ccccc3)c2cc1Cl)NCCN1CCOCC1,2.1%,0.0%,7.31µM*,-2.1%,4.11µM*,0.8%
CC(C)(C)C(=O)NCCN1C(=O)S/C(=C\c2ccc([N+](=O)[O-])cc2)C1=O,?,-1.0%,23.1µM*,44.7%,?,-17.5%
N#Cc1c(NC(=O)CSc2nc(-c3ccccc3)cc(C(F)(F)F)n2)sc2c1CCC2,-2.2%,-14.0%,?,-5.5%[10 µM],-19.4%,7.31µM*
COc1cc(C(=O)OCC(=O)Nc2ccc(SC(F)F)cc2)cc(OC)c1OC,1µM*,-12.1%,?,?,?,?
Cc1ccc(-c2nnc(NC(=O)c3ccc([N+](=O)[O-])o3)o2)c(C)c1,nt,?,13µM*,nt,16.4µM*,-15.6%
Cn1c(C(=O)N2CCN(C(=O)c3ccco3)CC2)cc2c(=O)n3ccccc3nc21,14.1µM*,-2.0%,-7.5%,24.7%,-15.9%,?
CN(Cc1ccccc1)Cc1cc(=O)n2cc(Br)ccc2n1,nt,-6.7%,nt,nt,nt,nt
SMILES,VP16 counter,12-LOX inh,TDP1 cell noCPT,RORgamma inh,DT40 TDP1 CPT,ELG1 repair inh
CCCN(C(=O)C1CCCN(c2ncnc3c2nc2n3CCCCC2)C1)c1ccccc1C (stereo not given),nt,0.0%,nt,nt,nt,nt
C[S+](=O)([O-])c1cccc(Nc2n[nH]c(C(O)c3ccccc3)n2)c1 (stereo not given),nt,-2.9%[176 µM],nt,nt,nt,nt
CCOC(=O)c1cccc(NC(=O)c2cccs2)c1,3.2%,13.5%,14.6µM*,?,23.1µM*,?
COc1ccc(NC(=O)N(C)C[C@H]2Oc3cc(Br)ccc3S(=O)(=O)N([C@H](C)CO)C[C@@H]2C)cc1,nt,-1.5%,?,nt,?,nt
CCn1cc(C(=O)NCc2ccccc2)c(=O)c2cc(F)c(N3CCN(C(=O)c4ccco4)CC3)cc21,-17.7%,?,9.2µM*,22.2%,10.3µM*,16.4µM*
O=S1(=O)CCC(NC(=S)N2CCCCCC2)C1 (stereo not given),-2.0%,-6.8%,8.5%,14.7%,9.0%,-1.1%
O=C1CSc2ccccc2N1,nt,10.8%,-18.4%,nt,?,nt
N#Cc1c(NC(=O)CSc2nc3c(c(C(F)(F)F)n2)CCc2ccccc2-3)sc2c1CCCC2,-8.7%,?,-22.3%,31.4%,-18.7%,1.6%
C/C(CS(=O)(=O)c1ccc(Cl)c(Cl)c1)=N/NC(N)=S,-5.6%,?,5.8µM*,-3.2%,18.4µM*,?
CCCCCn1nc(C(=O)NCC(=O)Nc2cccc(C)c2C)c2ccccc2c1=O,nt,2.6%,nt,nt,nt,nt
CCOC(=O)C1CCN(c2cc(C)nc3c(-c4ccccc4OC)c(C)nn23)CC1,nt,0.7%,18.4µM*,nt,18.4µM*,nt
COc1ccc(C(=O)COC(=O)c2cccc(NC(=O)c3ccc(OC)c(OC)c3)c2)cc1,nt,-25.5%,10.3µM*,nt,18.4µM*,nt
O=c1[nH]c2ccc(NCc3ccc(-c4cccc(Cl)c4)o3)cc2[nH]1,nt,?,18.4µM*,nt,29.1µM*,nt
COc1ccc2c(CCNC(=O)CSc3nc(Cl)nc4nc[nH]c34)c[nH]c2c1,nt,-8.9%,nt,nt,nt,nt
Cc1ccc2c(c1)Oc1ccc(NC(=O)CCl)cc1C(=O)N2,17.8µM*,?,2.31µM*,10µM*,2.59µM*,?
CCOc1ccc(-c2cc(C(=O)OC)c3cc(C)ccc3n2)cc1,nt,-12.2%,nt,nt,nt,nt
CC(=O)Nc1ccc(S(=O)(=O)N2CCSc3ccccc32)cc1,nt,-15.8%,3.66µM*,nt,4.11µM*,?
COc1ccc(C(=O)N2CCC(c3noc(-c4ccncc4)n3)C2)cn1 (stereo not given),nt,3.3%,nt,nt,nt,nt
CCCC(=O)O[C@@H]1C[C@@H](C)N(C(=O)c2ccccc2)c2ccc(C)cc21,-1.2%,-4.5%,20.6µM*,1.7%,20.6µM*,1.8%
CN(CC(=O)Nc1ccccc1OC(F)(F)F)S(=O)(=O)c1ccc(F)cc1,nt,17.9%,nt,nt,nt,nt

# Compound activity as filed in PubChem.
